D2 ag-1: agonists of human D2 dopamine receptor | P14416 | HEK293 T-REx D2 cells, calcium flux agonist mode | activation, % at 2 µM | 340,000 tested, 0.53% active;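 active = activation over 3 SD above normal in the single-dose calcium agonist read, cut at about 30% in these data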
Target sequence (P14416 whole entry, looked up): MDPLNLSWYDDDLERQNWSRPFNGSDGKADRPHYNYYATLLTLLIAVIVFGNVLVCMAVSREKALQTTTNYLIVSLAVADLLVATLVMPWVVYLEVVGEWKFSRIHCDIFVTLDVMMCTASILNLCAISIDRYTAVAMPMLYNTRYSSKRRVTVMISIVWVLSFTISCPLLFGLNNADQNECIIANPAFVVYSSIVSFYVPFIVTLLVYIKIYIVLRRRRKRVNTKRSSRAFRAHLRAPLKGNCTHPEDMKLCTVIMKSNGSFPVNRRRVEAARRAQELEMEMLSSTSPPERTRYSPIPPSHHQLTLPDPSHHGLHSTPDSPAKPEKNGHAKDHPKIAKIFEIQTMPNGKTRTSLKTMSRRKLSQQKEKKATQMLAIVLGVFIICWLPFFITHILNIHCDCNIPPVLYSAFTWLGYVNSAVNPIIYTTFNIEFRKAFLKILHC
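Tetracycline-induced HEK293 Trex cells with D2 receptor force-coupled to calcium signaling, plated overnight at 30 C and loaded with no-wash calcium dye. Calcium flux read kinetically for 180 s after compound addition; responses flag agonists.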
D2 PAM-1: potentiates the human D2 dopamine receptor allosterically; P14416; DiscoveRx D2 beta-arrestin cells, luminescence, 90 min; 100% = 57 uM dopamine signal; potentiation, % (concentration not given with the values); 360,000 tested, 0.23% active; in the data active = potentiation above about 50%; inconclusive = mostly about 30% to 49%
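D2 cells co-treated with compound plus 50 nM dopamine (EC20) for 90 min at 37 deg C to detect potentiation. Beta-arrestin recruitment was read as enzyme-fragment luminescence after 1 h at ambient temperature. Full response was set by 57 uM dopamine.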
D2 ag-2: agonists of human D2 dopamine receptor (beta-arrestin). P14416. DiscoveRx PathHunter D2 beta-arrestin, luminescence, 90 min; 100% = 57 uM dopamine signal. activation, % (test concentration not listed). 360,000 tested, 0.084% active. AID 624465; in the data active = activation above about 40%; inconclusive = between about 15% and that limit
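Agonist mode: compounds alone added to overnight-plated D2 PathHunter cells for 90 min at 37 C, with 57 uM final dopamine (EC100) defining full response. Beta-arrestin recruitment detected by chemiluminescent reagent, read after 1 h at ambient temperature.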
D2 antagonist: antagonizes the human D2 dopamine receptor; P14416; inhibition, % at 10 µM; 340,000 tested, 2% active; HEK293 TREx D2 cells, calcium flux, dopamine EC80; in the data active = inhibition above about 30%; inactive = below that, where a call was filed
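Measurement of antagonist activity uses fluorescent calcium dye in inducible HEK293 T-REx D2 cells: 10 s baseline, compound addition with 180 s read, EC80 dopamine addition with a further 180 s read.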
D2 PAM-2: positively modulates the human D2 dopamine receptor allosterically; P14416; HEK293 T-REx D2, calcium flux, EC20 dopamine potentiation; potentiation, % at 10 µM; 340,000 tested, 0.34% active; AID 485347;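 active = potentiation over 3 SD above the plate norm, cut at about 30% in these data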
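Tetracycline-induced HEK293 T-REx cells force-coupled to calcium signalling expressed D2; compounds were pin-added after a 10 s baseline, read kinetically 180 s, then an EC20 dopamine challenge followed with a further 180 s calcium read.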
A number is an active result; ! = a repeat was not active. Most compounds without a hit are left out; they make up all but 2.4% or so of the library.

How did CC1(C)C(=O)Nc2ccccc2N1C(=O)COC(=O)C1CCCCC1 do in these assays?
D2 ag-1: inactive; D2 PAM-1: inactive; D2 ag-2: inactive; D2 antagonist: inactive; D2 PAM-2: inactive

Results for C[C@H](N)c1nnc(SCC(=O)c2ccc(Cl)cc2)o1 ?
D2 ag-1: inactive; D2 PAM-1: inactive; D2 ag-2: inactive; D2 antagonist: 40; D2 PAM-2: inactive

Results for O=C(c1cc([N+](=O)[O-])ccc1Cl)N1CCN(Cc2ccc3c(c2)OCO3)CC1 ?
D2 ag-1: inactive; D2 PAM-1: inactive; D2 ag-2: inactive; D2 antagonist: 44.2; D2 PAM-2: inactive

Results for Cn1nc(-c2ccc(Cl)cc2)c2cc(C(=O)N3CCOCC3)sc21 ?
D2 ag-1: inactive; D2 PAM-1: inactive; D2 ag-2: inactive; D2 antagonist: 31; D2 PAM-2: inactive

Results for Cn1c(C(=O)NCCN2CCc3ccccc3C2)cc2c(=O)n(C)c3ccccc3c21 ?
D2 ag-1: inactive; D2 PAM-1: inactive; D2 ag-2: inactive; D2 antagonist: 48; D2 PAM-2: inactive

How did COc1ccc(CN2C3CCCC2CC(NC(=O)Nc2ccccc2C)C3)cc1 (stereo not drawn) do in these assays?
D2 PAM-1: inactive; D2 ag-2: inactive

Results for FC(F)Oc1ccc(/C=N/c2c(-c3ccc(OC(F)F)cc3)nc3n2CCS3)cc1 ?
D2 ag-1: inactive; D2 PAM-1: inactive; D2 ag-2: inactive; D2 antagonist: inactive; D2 PAM-2: 35

How did CCOC(=O)C1CCN(S(=O)(=O)c2cc(-c3onc(C)c3C)ccc2OC)CC1 do in these assays?
D2 ag-1: inactive; D2 PAM-2: inactive

How did Cc1ccc(NC(=O)Cn2cc(S(=O)(=O)c3ccc(C)cc3)c(=O)c3cc4c(cc32)OCO4)cc1 do in these assays?
D2 ag-1: inactive; D2 PAM-2: inactive

How did COc1cccc(/C=C/C(=O)Nc2ccc3nc4n(c(=O)c3c2)CCCC4)c1OC do in these assays?
D2 ag-1: inactive; D2 PAM-1: inactive; D2 ag-2: inactive; D2 antagonist: inactive; D2 PAM-2: 35

What do the screens show for `COc1ccc(S(=O)(=O)Nc2ccc(S(=O)(=O)Nc3nccs3)cc2)cc1`?
D2 ag-1: inactive; D2 PAM-1: inactive; D2 ag-2: inactive; D2 antagonist: 50; D2 PAM-2: inactive

What do the screens show for `O=S(=O)(NCCc1csc2nc(-c3ccccc3)nn12)c1ccc(Oc2ccccc2)cc1`?
D2 ag-1: inactive; D2 PAM-2: inactive

Results for COc1ccc(N2CCN(CCCNC(=O)Nc3ccccc3)CC2)cc1 ?
D2 ag-1: inactive; D2 PAM-1: inactive; D2 ag-2: inactive; D2 antagonist: inactive; D2 PAM-2: inactive

Results for COc1ccccc1N1CCN(C2CCC(C)CC2)CC1 (stereo not drawn) ?
D2 ag-1: inactive; D2 PAM-1: inactive; D2 ag-2: inactive; D2 antagonist: inactive; D2 PAM-2: inactive

Results for COc1ccc(C(CNC(=O)C(C)(C)Oc2ccc(Cl)cc2)N2CCOCC2)cc1 (stereo not drawn) ?
D2 PAM-1: inactive; D2 ag-2: inactive

How did CCS(=O)(=O)N1CCc2cc(C(=O)N3CCN(c4cccc(C(F)(F)F)c4)CC3)ccc21 do in these assays?
D2 ag-1: inactive; D2 PAM-2: inactive

Results for O=[N+]([O-])c1cc([N+](=O)[O-])c(Oc2cccnc2Br)cc1NN1CCCCC1 ?
D2 ag-1: inactive; D2 PAM-1: inactive; D2 ag-2: inactive; D2 antagonist: 35; D2 PAM-2: inactive

How did Cc1ccc(/C=C/c2ccc(=O)n(Cc3ccc(Cl)cc3Cl)n2)cc1 do in these assays?
D2 ag-1: inactive; D2 PAM-1: inactive; D2 ag-2: inactive; D2 antagonist: inactive; D2 PAM-2: 36

What do the screens show for `O=S(=O)(c1ccc(F)cc1)N1CCC(O)(c2ccc3c(c2)OCO3)CC1`?
D2 ag-1: inactive; D2 PAM-1: inactive; D2 ag-2: inactive; D2 antagonist: inactive; D2 PAM-2: inactive

How did NC(=O)COC(=O)c1c2c(nc3ccccc13)CCCCC2 do in these assays?
D2 PAM-1: inactive; D2 ag-2: inactive

Results for COc1ccc(C(=O)NC(=S)N2CCOCC2)cc1OC ?
D2 PAM-1: inactive; D2 ag-2: inactive

What do the screens show for `COc1ccc(OC)c(NC(=O)CCN2CCN(c3ccccc3OC)CC2)c1`?
D2 ag-1: inactive; D2 PAM-1: inactive; D2 ag-2: inactive; D2 antagonist: 72; D2 PAM-2: inactive

Results for COC(=O)c1ccc([N+](=O)[O-])cc1N1C(=O)C2C3CCC(C3)C2C1=O (stereo not drawn) ?
D2 ag-1: inactive; D2 PAM-1: inactive; D2 ag-2: inconclusive; D2 antagonist: 53; D2 PAM-2: inactive

What do the screens show for `C/C(=N\NC(=O)c1ccccn1)c1ccc(C(=O)O)s1`?
D2 ag-1: inactive; D2 antagonist: 59; D2 PAM-2: inactive

Results for O=c1[nH]c2cc3c(cc2cc1C(c1nnnn1C1CCCC1)N1CCCc2ccccc21)OCCO3 (stereo not drawn) ?
D2 ag-1: inactive; D2 PAM-1: inactive; D2 ag-2: inactive; D2 antagonist: inactive; D2 PAM-2: 42.7

Results for Cc1ccc(C(=O)NCCN2C3=NC[C@@H](Cc4ccccc4)N3C[C@H]2Cc2ccc(O)cc2)cc1Br ?
D2 ag-1: inactive; D2 PAM-1: inactive; D2 ag-2: inactive; D2 antagonist: 68; D2 PAM-2: inactive

What do the screens show for `CN1CCN(C(=S)SCC(=O)Nc2nc(-c3ccccc3)c(-c3ccccc3)o2)CC1`?
D2 ag-1: inactive; D2 PAM-1: inactive; D2 ag-2: inactive; D2 antagonist: inactive; D2 PAM-2: inactive

Results for CCOc1ccc(NC(=O)CN2CCN(Cc3ccccc3)S2(=O)=O)cc1 ?
D2 ag-1: inactive; D2 PAM-2: inactive

How did Cc1ccc([N+](=O)[O-])c(OCCN2CCC(Cc3ccccc3)CC2)c1 do in these assays?
D2 ag-1: inactive; D2 PAM-1: inactive; D2 ag-2: inactive; D2 antagonist: 68.3; D2 PAM-2: inactive

Results for COc1cccc(-c2cccc(NC(=O)C3CCN(Cc4ccc(C)o4)CC3)c2)c1 ?
D2 ag-1: inactive; D2 PAM-1: inactive; D2 ag-2: inactive; D2 antagonist: inactive; D2 PAM-2: inactive

What do the screens show for `CCCn1c(SCC(=O)N2CCc3ccccc32)nnc1-c1ccco1`?
D2 ag-1: inactive; D2 PAM-1: inactive; D2 ag-2: inactive; D2 antagonist: inactive; D2 PAM-2: inactive

How did C=CCNCCOc1ccc(C)cc1[N+](=O)[O-] do in these assays?
D2 ag-1: inactive; D2 PAM-1: inactive; D2 ag-2: inactive; D2 antagonist: 46; D2 PAM-2: inactive
